Reference: PubChem BioAssay AID602292 (National Center for Advancing Translational Sciences (NCATS), 2012)
Screen size: about 1,300 compounds; about 380 (29%) were called active. Another 37% or so got no clear call; they are omitted. The call rests on the fitted dose curve; in most records, active means well fitted inhibition curve with a large enough effect; inconclusive means small, poorly fitted or top-dose-only effect; inactive means flat fitted curve, though single readings scatter. This is one part of the list.

Molecular target: Thyrotropin receptor (Homo sapiens) (UniProt P16473)
Sequence (P16473 whole entry, looked up): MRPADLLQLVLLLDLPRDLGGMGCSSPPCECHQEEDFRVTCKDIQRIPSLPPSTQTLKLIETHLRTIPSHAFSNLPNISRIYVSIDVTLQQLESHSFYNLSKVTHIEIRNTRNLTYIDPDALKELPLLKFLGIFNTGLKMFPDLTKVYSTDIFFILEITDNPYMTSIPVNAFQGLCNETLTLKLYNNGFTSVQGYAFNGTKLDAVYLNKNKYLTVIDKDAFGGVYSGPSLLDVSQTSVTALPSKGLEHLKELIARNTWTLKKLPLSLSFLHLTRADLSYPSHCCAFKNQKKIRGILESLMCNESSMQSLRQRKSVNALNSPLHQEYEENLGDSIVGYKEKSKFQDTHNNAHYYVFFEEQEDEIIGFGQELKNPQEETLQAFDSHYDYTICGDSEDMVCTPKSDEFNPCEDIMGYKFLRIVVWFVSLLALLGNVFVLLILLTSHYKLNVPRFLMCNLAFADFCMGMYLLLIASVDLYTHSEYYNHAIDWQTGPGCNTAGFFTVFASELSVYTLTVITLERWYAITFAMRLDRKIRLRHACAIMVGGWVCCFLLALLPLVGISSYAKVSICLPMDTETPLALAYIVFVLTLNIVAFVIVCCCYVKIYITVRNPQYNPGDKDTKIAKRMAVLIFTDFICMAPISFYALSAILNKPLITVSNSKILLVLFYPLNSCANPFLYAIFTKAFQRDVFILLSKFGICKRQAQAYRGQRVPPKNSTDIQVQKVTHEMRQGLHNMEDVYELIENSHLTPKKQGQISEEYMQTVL
Assay: qHTS for antagonists of the Thyroid Stimulation Hormone Receptor: Hit Validation in Primary Screen; further: nearly all actives have a fitted effect of over 80% in size
Details: TSHR-expressing cells, cAMP antagonist mode; series mostly up to 58 µM
Method in brief: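 Competitive HTRF detected cAMP in lysates of TSHR cells, read 30 minutes after antibody and d2 addition at room temperature. Before lysis, cells had 2 hours at 37 deg C with compound plus EC80 TSH, 4nM final.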
Potency means the concentration at half of the fitted maximal effect.

Potency, inactive:
CCc1nn(CC(=O)N2CCCCCC2)c(=O)c2cc3ccccc3n12
COCCNc1cnn(-c2ccccc2)c(=O)c1Cl
O=C(NCc1ccc(F)cc1)c1ccncc1
NC(=O)c1ccc(CN2CCc3ccccc3C2)cc1
O=C(Nc1ccc2nc3n(c(=O)c2c1)CCCCC3)C(=O)N1CCN(c2ccccc2F)CC1
Cc1ccccc1-n1nnnc1SC1CCOC1=O (stereo not drawn)
O=S(=O)(Nc1cccc(-c2ccc(N3CCCCCC3)nn2)c1)c1ccc(F)cc1
CCOc1ccc2nc(NC(=O)CS(=O)(=O)c3ccccc3)sc2c1
O=C(NC1CCOc2ccccc21)c1ccccn1 (stereo not drawn)
CC(C)(CNC(=O)C1c2ccccc2-c2ccccc21)N1CCOCC1
Cc1cccc(-c2noc(CN(C)C(=O)c3ccco3)n2)c1
CC(C)N(C(=O)Cn1c(-c2cccnc2)ccc(C#N)c1=O)C(C)C
Cc1ccc(-c2ccc(/C=N/N=C3/NC(=O)C(CC(=O)O)S3)o2)c([N+](=O)[O-])c1 (stereo not drawn)
O=C(NNC(=O)c1n[nH]c(=O)c2ccccc12)c1ccc(Br)cc1
CN(C(=O)CN1C(=O)/C(=C/c2ccccc2Cl)SC1=S)C1CCS(=O)(=O)C1 (stereo not drawn)
COCC(=O)N1CCC(n2nccc2NC(=O)c2ccccc2OC)CC1
CN(C)C(=O)[C@H]1C[C@H]1[C@@H](O)[C@H](CO)NC(=O)[C@H](COCc1ccccc1)NC(=O)OC(C)(C)C
COc1ccc(CNCc2cc(C)c(OC)cc2C)c(OC)c1
Cc1ccc(S(=O)(=O)N2CCOCC2)cc1N/N=C(\C#N)c1nc2ccccc2[nH]1
CC(C)Nc1nc(SC(C)C(=O)Nc2ccccc2)nc(N(C)C)n1 (stereo not drawn)
Cc1ccc(SCC(=O)NCc2ccccc2C)cc1
O=C(Nc1cc(Sc2nc3ccccc3s2)cc([N+](=O)[O-])c1)c1ccccc1F
Cn1cc(Cl)c(C(=O)N/N=C/c2ccc3c4c(cccc24)CC3)n1
COc1cc(NC(=O)C(C)C)ccc1NC(=O)c1ccco1
CC(=O)N1c2ccc(S(=O)(=O)NCCC(=O)Nc3ccccc3C)cc2CC1C (stereo not drawn)
O=C(NCCCN1CCOCC1)c1ccc2c(c1)N(Cc1ccc(Cl)cc1)C(=O)c1ccccc1S2=O (stereo not drawn)
COc1ccc(CCNC(=O)c2cccc3c2C(=O)N(C2CCCCC2)C3)cc1OC
Cc1ccccc1NC(=O)Cc1nc(COC(=O)c2cccc([N+](=O)[O-])c2)cs1
C[C@@H](NC(=O)[C@@H]1Cc2ccccc2CN1)C(=O)NC1CCCCC1
COc1ccc(-n2nc(C(=O)NCC(=O)NCCCN3CCN(C)CC3)c3ccccc3c2=O)cc1
O=C1C=C(c2ccc3[nH]ccc3c2)C[C@@H](c2ccc(Cl)cc2)C1
CC1CCCC(NC(=O)CN2C(=O)COc3ccccc32)C1C (stereo not drawn)
COc1ccccc1C(=O)Nc1nnc(SCC(=O)NC2CCCC2)s1
CC(=O)C1=C(O)C(=O)N(c2ccc(O)cc2)C1c1cccc(F)c1 (stereo not drawn)
Cc1ccc(CCNC(=O)C2CCN(S(=O)(=O)c3cccc4cccnc34)CC2)cc1
O=c1[nH]c(=O)c2nnc(N/N=C/c3ccccc3F)nc2[nH]1
Cc1nnc(SCC(=O)Nc2nonc2C)s1
CN(C)S(=O)(=O)N1CCN(c2ccnc3cc(Cl)ccc23)CC1
Cc1ccc(S(=O)(=O)N2CCN(C(=O)CCn3cncn3)CC2)cc1
O=C(CC1C(=O)NCCN1Cc1cccc(F)c1F)NCCCC1CCCC1 (stereo not drawn)
O=C1C=C(c2ccc(Cl)c(C(F)(F)F)c2)C[C@@H](c2ccc(Cl)cc2)C1
CS(=O)(=O)N1CCc2cc(C(=O)Nc3ccc(COCC(F)(F)F)cc3)ccc21
Cc1ccc(S(=O)(=O)Oc2ccc(/C=C(/NC(=O)c3ccccc3)C(=O)Nc3ccccc3)cc2)cc1
Cc1cc(C)n2c(C)nnc2c1
Cc1ccc(CNC(=O)CCNC(=O)N2CCn3c2nc2ccccc23)cc1
CS(=O)c1ccc(-n2c(=O)n(Cc3ccccc3)c(=O)c3[nH]cnc32)cc1 (stereo not drawn)
C=CCOc1c(Cl)cc(CNc2ccc(N(C)C)cc2)cc1OC
C/C(=N\NC(=O)c1nnn(-c2nonc2N)c1-c1ccc(Cl)c(Cl)c1)c1ccncc1
C=CCN(c1ccccc1)S(=O)(=O)c1ccc2[nH]cc(C(=O)NCCOC)c(=O)c2c1
COC(=O)[C@H]1[C@H]2C[C@@H]3c4[nH]c5cc(OC)ccc5c4CCN3C[C@H]2C[C@@H](OC(=O)/C=C/c2cc(OC)c(OC)c(OC)c2)[C@@H]1OC
COc1ccc(-c2cn(CCCOCc3ccccc3)nn2)cc1
CS(=O)(=O)c1ccc(N2CCN(c3ccccn3)CC2)c([N+](=O)[O-])c1
CCCn1nnc(NC(=O)C(C)Oc2ccc(Cl)cc2Cl)n1 (stereo not drawn)
Clc1ccc(C2Nc3cccc4cccc(c34)N2)cc1
O=C(CCc1ccccc1)N1CCN(Cc2ccc(F)cc2Cl)CC1

Potency, active:
COC(=O)c1ccc(COc2cc(O)c3c(c2)OC(C)(C)CC3=O)cc1 30.1 µM
N#Cc1ccc(C(=O)Nc2nc(-c3cccs3)c(C(=O)C(F)(F)F)s2)cc1 6.01 µM
Cn1c(=O)c([N+](=O)[O-])c(Cl)c2ccccc21 30.1 µM
Cc1cc(C(=O)CSc2nc3ccccc3[nH]2)c(C)n1CC1CCCO1 (stereo not drawn) 21.3 µM
O=C(O)c1ccccc1NS(=O)(=O)c1cccc(-n2sc3ccccc3c2=O)c1 23.9 µM
O=[N+]([O-])c1ccc(Sc2cccc[n+]2[O-])c2nonc12 8.49 µM
N#C/C(=N\Nc1ccc(S(=O)(=O)N2CCc3ccccc32)cc1)C(N)=S 9.53 µM
COc1cccc(CN(C)C(=O)c2ccc(Oc3ccccc3)cc2)c1OC 37.9 µM
Cc1ccc(C(=O)N2c3ccccc3N(Cc3ccccc3)C(=O)C2(C)C)cc1 16.9 µM
CCn1nc(C)cc1-c1nnc(Sc2ncc([N+](=O)[O-])s2)n1C 15.1 µM
CN(C)c1ccc(/C=C/c2ccc3c4ccccc4ccc3[n+]2-c2ccccc2)cc1 23.9 µM
C/C(=N\NC(=O)c1cccc(Cl)c1)C1C(=O)c2ccccc2C1=O 12 µM
O=C1NC(=S)SC1=C1CCCCCC1 30.1 µM
CCOc1ccc(CCNC(=O)c2ccc3c(=O)[nH]c4c(C(=O)NC(C)C)sc(=S)n4c3c2)cc1 6.01 µM
COc1ccc(CCNC(=O)c2ccc(-c3ccc([N+](=O)[O-])cc3Cl)o2)cc1OC 23.9 µM
CCN(CC)S(=O)(=O)c1cccc(C(=O)Nc2nc3cc4c(cc3s2)OCCO4)c1 21.3 µM
Cc1cc2c(NCCc3ccccc3)ncnc2s1 23.9 µM
O=S(=O)(Nc1cccnc1)c1ccc(Br)c2ccccc12 26.9 µM
CCC(=O)NC1=C(Cl)C(=O)C(NC(=O)CC)=C(Cl)C1=O 30.1 µM
CC(C)C1Nc2c(O)cc(Cl)c([N+](=O)[O-])c2C2C=CCC21 (stereo not drawn) 8.49 µM
COc1ccc(S(=O)(=O)Nc2ccccc2C(=O)Nc2nc(-c3ccc(F)cc3)cs2)cc1OC 3.38 µM
C=CCSc1nsc(NC(=O)Nc2ccc(F)cc2)n1 7.57 µM
O=C1C=CC(=O)N1CCCCCCN1C(=O)C=CC1=O 37.9 µM
O=C(Nc1nc(-c2ccccc2)cs1)c1ccccc1NS(=O)(=O)c1ccc(F)cc1 3.38 µM
COc1ccccc1C1CCN(c2cc(O)ccc2[N+](=O)[O-])CC1 37.9 µM
COc1cccc(COc2cc3ccccc3nc2C)c1 23.9 µM
CN1/C(=C/C(=O)c2nc(S(C)(=O)=O)ncc2Cl)C(C)(C)c2ccccc21 21.3 µM
Cc1ccc(F)cc1CNC(=O)c1cc(COc2ccc3ncccc3c2)on1 21.3 µM
O=C1c2cccc3c(O)ccc(c23)C(=O)N1c1ccc(Cl)cc1 30.1 µM
Cc1cc(-n2c(C)cc(C(=O)CSc3[nH]c(=O)cc(C(F)(F)F)c3C#N)c2C)no1 9.53 µM
Cc1ccc(S(=O)(=O)/N=C2/NC(=O)/C(=C\c3cc(Br)cc(Br)c3O)S2)cc1 15.1 µM
CCC(C)Sc1ccc(-c2nc3ccc(C)cn3c2NCc2ccccc2)cc1OC (stereo not drawn) 21.3 µM
O=C(CSc1ccc(F)cc1)N1CCC(c2nc3ccccc3s2)CC1 37.9 µM
Cc1cc(C)c(S(=O)(=O)c2c(C)cccc2C)c(Cl)n1 23.9 µM
Cc1ccc2c(c1)[nH]c1c(N3CCN(Cc4ccccc4)CC3)ncnc12 30.1 µM
COc1ccccc1CNC(=O)CSc1nc(N)c(C#N)c(-c2cccs2)c1C#N 37.9 µM
O=[N+]([O-])c1cc(Br)c(O)c(/C=N/Nc2nc3ccccc3s2)c1 2.39 µM
Cc1cc(C)n(C(=O)/C(C#N)=N/Nc2cc(Cl)cc(Cl)c2)n1 4.78 µM
